Growth data for seven molecules are collected here from PubChem BioAssay (NCI).

Holding throughout (test): NCI-60 one-dose screen, 48 h (100 = growth as untreated, 0 = no growth, -100 = all killed)
Holding throughout (conditions): 10 µM unless noted

In assay [1] the test system is HCT-15 colon.
In assay [2] the test system is HT29 colon.
In assay [3] the test system is SNB-75 CNS.
Assay [4] deals with SNB-19 CNS.
Assay [5] has as its system U251 CNS.
Assay [6] has as its system PC-3 prostate.
Assay [7] relates to SK-MEL-5 melanoma.
Assay [8] concerns UACC-62 melanoma.
For assay [9], the system named is LOX IMVI melanoma.
For assay [10], the system named is SK-MEL-28 melanoma.
Assay [11] concerns SK-MEL-2 melanoma.
For assay [12], the system named is EKVX NSCLC.
Assay [13] has as its system SN12C renal.
The test system of assay [14] is UO-31 renal.
Assay [15] relates to TK-10 renal.
Assay [16] relates to ACHN renal.
Assay [17] deals with A498 renal.
Assay [18] relates to CCRF-CEM leukemia.
In assay [19] the test system is MOLT-4 leukemia.
The test system of assay [20] is SR leukemia.

The panel holds about 83,000 compounds, 20% with a hit somewhere; the sample as a whole holds those more often.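 A percent growth of 40 corresponds to 60% growth inhibition; 0 means no net growth; -100 means all cells died. Active threshold: below 10.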 A number with no mark means an inactive call. Calls of active or inactive are those of the source.

With `COc1ccccc1C(=O)/C=C/c1cc2cccc(OC)c2[nH]c1=O`, the growth is -12.5% (active) in assay [1]; -39.1% (active) in assay [2]; 34.3% in assay [3]; -4.63% (active) in assay [4]; -55.7% (active) in assay [5]; 31.1% in assay [6]. Besides, the growth in assay [7] was -39.2% (active); in [8], -29.1% (active); in assay [9], -63.5% (active); in assay [10], 2.94% (active); in assay [11], 20%; in assay [12] it was 7.34% (active). The growth in assay [13] was -0.142% (active); in assay [14], -48.6% (active); in assay [15], 3.12% (active); in assay [16], 4% (active); in assay [17], -15% (active); in assay [18] it was -4.86% (active). The growth in [19] was 7.38% (active); in assay [20], -1.87% (active).
Regarding `CN(C)C1=NCCN1`, the growth is 108% in [1]; 88.3% in [2]; 75.8% in [3]; 111% in assay [4]; 96.9% in assay [5]; 80% in assay [6]. In addition, the growth was 103% in assay [7]; 102% in assay [8]; 99.2% in assay [9]; 113% in assay [10]; 81.5% in assay [11]; 103% in assay [12]. In addition, the growth in assay [13] is 104%; in assay [14] it was 96.2%; in assay [15], 93.6%; in assay [16], 111%; in [17], 107%; in assay [18], 90.2%. Also, the growth in assay [19] is 92.6%; in assay [20], 108%.
Regarding `C=C1C(=O)O[C@H]2[C@H]1CC/C(COC(=O)CCCCC(=O)OC/C1=C/CC[C@@]3(C)O[C@H]3[C@H]3OC(=O)C(=C)[C@@H]3CC1)=C\CC[C@@]1(C)O[C@@H]21`, the growth in [1] was 18.1%; in assay [2] it was 40.1%; in assay [3], 79.2%; in assay [4], 89.9%; in assay [5], 81.4%; in assay [6], 68.6%. For the same molecule, the growth in [7] was 77.9%; in [8] it was 48.3%; in assay [9], 52.2%; in [10], 76.8%; in assay [11], 71.9%; in assay [12], 59.1%. Moreover, the growth in assay [13] is 27.8%; in assay [14] it was 45.8%; in assay [15], 25.2%; in assay [16], 12.6%; in assay [17] it was 124%; in assay [18], 0.447% (active). Besides, the values for the growth in [19] and in assay [20] were 10.3% and 2.3% (active), respectively.
With `CN(C)[C@@H]1C(=O)C(C(N)=O)=C(O)[C@@]2(O)C(=O)C3=C(O)c4c(O)cc(CN5CCc6ccccc6C5)c(Cl)c4C[C@H]3C[C@@H]12`, the growth in [1] is -75.1% (active); in [2], -84.6% (active); in [3], -79.1% (active); in [4], -82.2% (active); in assay [5] it was -95.7% (active); in assay [6] it was -85.5% (active). In addition, the growth is -94.2% (active) in [7]; -89.5% (active) in assay [8]; -87.2% (active) in [9]; -86.6% (active) in assay [10]; -90.6% (active) in [11]; -90.3% (active) in assay [12]. For the same molecule, the growth in assay [13] is -73% (active); in assay [14] it was -95.5% (active); in [15], -84.3% (active); in assay [16], -76.1% (active); in [17] it was -89.2% (active); in assay [18] it was -40.7% (active). In addition, the growth was -67.9% (active) in assay [19] and -50.7% (active) in assay [20].
With `COC(=O)CCc1cc(O)c2c(c1)[C@@H](C(=O)OC)[C@H](c1ccc(O)c(O)c1)O2`, the growth in [1] was 50.3%; in assay [2] it was 95%; in assay [3], 71.2%; in assay [4], 74.9%; in [5], 71%; in assay [6], 85.5%. Besides, the growth in [7] is 76.4%; in assay [8], 66%; in [9], 63.4%; in assay [10], 73.8%; in assay [11], 47.8%; in [12] it was 87.7%. The growth in assay [13] was 95.1%; in [14], 67.7%; in assay [15], 90.6%; in [16], 98.2%; in assay [17], 98%; in assay [18], 53.6%. Besides, the growth in assay [19] was 47.7%; in assay [20], 36%.
Consider `Cc1cccc(NC(=O)c2sc3nc4c(cc3c2N)CN(Cc2ccccc2)CC4)c1C`, for which the growth in assay [1] is 29.6%; in assay [2], 9.33% (active); in [3], 13.5%; in [4], 34.3%; in assay [5] it was 25.4%; in assay [6], 32.2%. For the same molecule, the growth is 39.7% in assay [7]; 42.8% in assay [8]; 44% in [9]; 68.2% in assay [10]; 30.3% in [11]; 44.1% in assay [12]. For the same molecule, the growth in assay [13] is 43.6%; in assay [14], 51%; in [15] it was 59%; in assay [16] it was 52.9%; in [17], -0.165% (active); in [18], 13.9%. Besides, the growth in assay [19] was 22.5%; in assay [20] it was 25.5%.
`C/C(=C\c1cnc(C)s1)[C@@H]1C[C@@H]2O[C@@H]2CCC[C@H](C)[C@H](O)[C@@H](C)C(=O)C(C)(C)[C@@H](O)CC(=O)O1`: the growth was 23% in assay [1]; 8.92% (active) in assay [2]; -1.96% (active) in assay [3]; 44% in [4]; 24.5% in assay [5]; 34.2% in assay [6]. For the same molecule, the growth was 34.3% in assay [7]; 51% in assay [8]; 46.4% in assay [9]; 75.1% in assay [10]; 27.5% in assay [11]; 44.4% in [12]. Moreover, the growth in assay [13] was 54%; in assay [14], 36.4%; in [15], 44.8%; in [16], 52.8%; in [17] it was 4.95% (active); in assay [18] it was 30.7%. Further, the growth in assay [19] was 31.7%; in [20] it was 30%.
